Laboratory results from PubChem BioAssay AID624331 (National Center for Advancing Translational Sciences (NCATS), 2012).
Results filed as inconclusive are left out. Entries that show only a call come without a potency. The source made the active and inactive calls. Calls follow the shape of the dose curve; as a rule, active = well fitted activation curve with a large enough effect; inconclusive = small, poorly fitted or top-dose-only effect; inactive = no such curve, though single readings can be large or run the other way.

assay: qHTS assay for re-activators of p53 using a Luc reporter: Hit Validation with no p53 Expressed; settings: p53-null cells, luciferase reporter counter-screen; series mostly up to 46.1 µM
Procedure, shortened: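 Counter-screen of primary hits in a cell line not transfected with p53, in Opti-MEM with 10% FBS; compounds at several concentrations (10 mM stock, 1:5; top 46.1 µM in well), 24 h at 37 deg C, 5% CO2. Luminescence read after 10 min with Amplite reagent.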

SMILES | Potency
O=C(/C=C/Nc1ccccc1F)c1cccs1 | inactive
Cc1cccc(-n2nc([N+](=O)[O-])c(=NC3CCN(Cc4ccccc4)CC3)n2O)c1 | inactive
COCc1[nH]nc2c1C(c1cccc(OC)c1)C(C#N)=C(N)O2 (stereo not given) | inactive
Cc1ccc(OCCCNCCO)c(Br)c1 | inactive
Cc1ccc(NC(=O)/C(Cl)=C/c2ccccc2)cc1C | inactive
COc1ccc([N+](=O)[O-])cc1NC(=O)C1CCCCC1C(=O)O (stereo not given) | inactive
CC(C)c1ccc(C(O)c2nc3ccccc3n2C)cc1 (stereo not given) | inactive
Cc1ccc(NC(=S)NC(=O)C2CCCCC2)c(Br)c1 | inactive
COc1ccc2nc(SCc3ccccc3)nc(C)c2c1 | inactive
CCC(C)C(=O)N1CCc2cc(-c3csc(N)n3)ccc21 (stereo not given) | inactive
Cc1cc(C(=O)N/N=C/c2cccn2C)n[nH]1 | inactive
Oc1ccccc1-c1cc(-c2ccccc2)n[nH]1 | inactive
Cc1ccccc1S(=O)(=O)Nc1nc2ccccc2nc1N1CCc2ccccc2C1 | inactive
Cc1cc(NC(=O)c2ccco2)sc1C | inactive
O=C(NCC1CCCO1)c1ccc(NC(=O)c2cccc([N+](=O)[O-])c2)cc1 (stereo not given) | inactive
COc1ccc(CNc2nc(-c3ccccc3)nn2C(=O)c2ccc([N+](=O)[O-])cc2)cc1 | inactive
Cc1cc(CC(C)C)n(-c2nc3ccccc3c(=O)n2OCC(N)=O)n1 | inactive
O=C(COc1ccc(F)cc1Cl)NC1CCCCCC1 | inactive
O=C(Nc1ccc2c(c1)CCC2)c1ccccc1 | inactive
O=C(N/N=C/C1C(c2ccccc2)C1(Cl)Cl)c1cccc(Cl)c1 (stereo not given) | inactive
